Shown are actives, neighbours in structure and some others; about 8% of the full set was active somewhere.
MCF10A rereplic = A quantitative high throughput screen for small molecules that induce DNA re-replication in MCF 10a normal breast cells | MCF 10A DNA re-replication, Hoechst nuclear intensity, 48 h | Potency, µM (series often up to 46.1 µM), hits mostly activators | 2.9% of 350,000 active; also: nearly all actives have a fitted effect of over 50% in size
SW480 rereplic = A quantitative high throughput screen for small molecules that induce DNA re-replication in SW480 colon adenocarcinoma cells | SW480 DNA re-replication, Hoechst DNA content imaging, 48 h | Potency, µM (doses to about 46.1 µM), most hits filed as activators | 1.8% of 340,000 active; also: nearly all actives have a fitted effect of over 55% in size
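Image-based DNA-content assay: after two days of treatment, nuclei were labelled with the DNA dye Hoechst and imaged, and hits were compounds raising the count of nuclei showing high fluorescence intensity.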
KB-V1 cytotox = qHTS assay for MDR1-selective chemotherapeutics: Primary screen using the drug-selected MDR subline cells KB-V1; KB-V1 MDR cells viability, CellTiter-Glo, 72 h; Potency, µM (series often up to 46.1 µM), usual class: cytotoxic; 3.4% of 400,000 active; also: nearly all actives have a fitted effect of over 60% in size
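Drug-selected KB-V1 cells, grown in DMEM lacking phenol red with 10% FBS, receive compound titrations; after three days at 37 degrees C, surviving cell ATP is quantified by CellTiter-Glo luminescence and responses normalized and curve-fitted.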
HT1080-NT tox = qHTS for induction of synthetic lethality in tumor cells producing 2HG: qHTS for the HT-1080-NT fibrosarcoma cell line. HT-1080-NT fibrosarcoma viability, CellTiter-Glo ATP luminescence, 48 h. Potency, µM (series often up to 46.1 µM), hits mostly cytotoxic. 1.6% of 360,000 active;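 also: NT is the 2HG producing partner of a matched IDH1 knockdown line; nearly all actives have a fitted effect of over 55% in size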
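Read-out is CellTiter-Glo luminescence after 10 minutes at room temperature, following 48 hours' compound treatment of HT-1080-NT cells (750 cells/well, RPMI, 5% FBS, 37 degrees C).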
HT1080 IDH1KD tx = qHTS for induction of synthetic lethality in tumor cells producing 2HG: qHTS for the HT-1080-IDH1KD cell line; HT-1080 IDH1 knockdown viability, ATP luminescence, 48 h; 2% of 360,000 active; Potency, µM (top dose mostly 46.1 µM), usual class: cytotoxic
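In this qHTS, HT-1080 cells depleted of IDH1 are exposed for 48 h at 37 °C to compound titrations. Toxicity is scored from CellTiter-Glo luminescence, with DMSO as full viability and medium alone as none.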
KB-3-1 tox = qHTS assay for MDR1-selective chemotherapeutics: Primary screen using the parental adenocarcinoma cell KB-3-1. KB-3-1 viability, CellTiter-Glo ATP luminescence, 72 h. Potency, µM (highest dose often 46.1 µM), most hits filed as cytotoxic. 1.4% of 400,000 active. AID 1347075, 2019; also: nearly all actives have a fitted effect of over 60% in size
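KB-3-1 cells, DMEM (no phenol red) + 10% FBS; compound by pin transfer, 72 h, 37 °C. Readout: CellTiter-Glo luminescence after 10 min. Data normalized, curve-fitted.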
Each line names hits and unclear results; the compound was inactive in the other large screens; ! = not active in a repeat. Calls follow the shape of the dose curve; as a rule, active = well fitted curve in the direction sought with a large enough effect; inconclusive = small, poorly fitted or top-dose-only effect, or another doubt; inactive = no such curve, though single readings can be large; an effect the other way counts as inactive or inconclusive.

O=C(O)c1ccccc1C(=O)Nc1ccccc1	none
Cc1c(Cl)cccc1NC(=O)CCCn1nc(C)c2sc3ccccc3c2c1=O	none (no result: MCF10A rereplic, SW480 rereplic, HT1080-NT tox, HT1080 IDH1KD tx)
CCC(Oc1ccccc1)C(=O)Nc1ccc2oc(-c3ccc(OC)cc3)nc2c1 (stereo not given)	none (no result: MCF10A rereplic, SW480 rereplic, HT1080-NT tox, HT1080 IDH1KD tx)
O=C(O)c1ccc(-n2nncc2-c2ccco2)cc1	none
COc1ccc2cc1Oc1ccc(cc1)CC1c3c(cc(OC)c4c3Oc3cc5c(cc3O4)CCNC5C2)CCN1C (stereo not given)	MCF10A rereplic inconclusive, KB-V1 cytotox inconclusive, HT1080-NT tox inconclusive, HT1080 IDH1KD tx 18µM, KB-3-1 tox 16µM
COc1ccccc1-c1nc(-c2ccccc2)nc(N2CCN(C)CC2)c1C#N	MCF10A rereplic inconclusive, SW480 rereplic inconclusive, HT1080-NT tox 16.4µM, HT1080 IDH1KD tx 20.6µM, KB-3-1 tox inconclusive
Cc1cc(-c2ccccc2)nc(N/N=C/c2ccc(O)cc2)n1	MCF10A rereplic inconclusive, KB-V1 cytotox inconclusive, HT1080-NT tox inconclusive, HT1080 IDH1KD tx inconclusive, KB-3-1 tox 20.6µM
CCNC(=O)CSc1nnc(-c2ccccc2)n1-c1ccc(OCC)cc1	KB-V1 cytotox 18.4µM
Cc1c(CC(=O)NCC(=O)O)c(=O)oc2cc3c(cc12)CCC(C)(C)O3	none
C=CCn1c(=O)c(C(=O)Nc2ccc(C)cn2)c(O)c2ccccc21	KB-V1 cytotox 6.51µM, KB-3-1 tox inconclusive
COCCNC(=O)C1CCN(Cc2cc3ccccc3n2Cc2ccc(C)cc2)CC1	none (no result: MCF10A rereplic, SW480 rereplic, HT1080-NT tox, HT1080 IDH1KD tx)
CCCCNCC(O)(c1ccc(Cl)cc1)c1ccc(Cl)cc1	MCF10A rereplic inconclusive, HT1080-NT tox inconclusive, HT1080 IDH1KD tx 18.4µM
CCOC(=O)c1nnc(-c2ccccc2)nc1Oc1ccccc1Cl	MCF10A rereplic inconclusive, HT1080-NT tox inconclusive, HT1080 IDH1KD tx inconclusive
CCc1c(C)sc2c1CCN(C(=O)Nc1ccccc1Cl)C2c1ccc(OC)cc1 (stereo not given)	none (no result: MCF10A rereplic, SW480 rereplic, HT1080-NT tox, HT1080 IDH1KD tx)
COc1ccc(CN2C(=O)CCC2(C)C(=O)NC2CCCCCC2)cc1 (stereo not given)	KB-V1 cytotox 15µM
CCN(CC)c1ccc(NC(=O)C(C)C)cc1	none
O=C(O)C1C(C(=O)O)C1(c1ccccc1)c1ccccc1 (stereo not given)	none
CCCN(CCC)C(=O)Cn1c(=O)n(Cc2ccc(C(=O)NCCc3ccc(OC)c(OC)c3)cc2)c(=O)c2ccccc21	none (no result: MCF10A rereplic, SW480 rereplic, HT1080-NT tox, HT1080 IDH1KD tx)
O=C(CCCN1CCC(C(=O)c2ccc(F)cc2)CC1)c1ccc(F)cc1	MCF10A rereplic 20.6µM!
Cc1cc(C(=O)COc2ccccc2C(N)=O)c(C)n1C1CC1	MCF10A rereplic 0.58µM
COc1ccc(-c2ccc([C@H]3[C@H]4C=CC[C@@H](C)[C@@H]4C(=O)N3Cc3ccccc3)c(F)c2)cc1	MCF10A rereplic 13µM, SW480 rereplic inconclusive, HT1080-NT tox inconclusive, HT1080 IDH1KD tx inconclusive
Cc1ccc2nc(CSc3nc(C)ccc3C#N)[nH]c2c1	MCF10A rereplic inconclusive, SW480 rereplic inconclusive, HT1080-NT tox 18µM, HT1080 IDH1KD tx 16µM
COc1ccc(S(=O)(=O)N2CCCCC2)cc1NC(=O)CSc1ncnc2ccccc12	KB-V1 cytotox 21µM
Cc1nc(N)nc(N)c1/C=C/C(C)(C)c1ccc(Cl)cc1	MCF10A rereplic inconclusive, KB-V1 cytotox inconclusive, HT1080-NT tox 0.0291µM, HT1080 IDH1KD tx 0.0082µM, KB-3-1 tox inconclusive
O=C(COC(=O)c1ccc(F)c(S(=O)(=O)N2CCOCC2)c1)NCc1ccc(Cl)cc1	none
COc1ccc(NC2=C(Cl)C(=O)N(CCc3ccccc3)C2=O)cc1	none
Cc1ccccc1NC(=O)c1oc(=O)c2ccccc2c1-c1ccccc1	none
COc1ccc(CC(=O)NO)cc1	none (no result: MCF10A rereplic, SW480 rereplic, KB-V1 cytotox, KB-3-1 tox)
CC1(c2nnc(-c3ccccc3)o2)CC(c2ccc(F)cc2)=NO1 (stereo not given)	none
CC(C)C1N=C2c3ccccc3N=C(SCc3cc(=O)n4cc(Cl)ccc4n3)N2C1=O (stereo not given)	KB-V1 cytotox 23.1µM, KB-3-1 tox inconclusive
O=C1c2cccc(OCC(=O)N3CCCc4ccccc43)c2CCN1Cc1ccccc1	none
O=C(COC(=O)/C=C/c1cccc(C(F)(F)F)c1)NCc1cccs1	MCF10A rereplic inconclusive (no result: KB-V1 cytotox, KB-3-1 tox)
CCOC(=O)c1[nH]c(C)c(C(=O)OCC(=O)N2CCc3ccccc32)c1C	MCF10A rereplic 23.1µM
O=c1cnnc(N/N=C/c2ccccn2)[nH]1	MCF10A rereplic inconclusive, SW480 rereplic inconclusive, HT1080-NT tox inconclusive, HT1080 IDH1KD tx 1.3µM, KB-3-1 tox inconclusive
COCCn1c(C)cc(O)c(C(c2cccc(F)c2)N2CCN(c3ccccc3)CC2)c1=O (stereo not given)	none (no result: MCF10A rereplic, SW480 rereplic, HT1080-NT tox, HT1080 IDH1KD tx)
COC(=O)c1cn(C(=O)c2ccc(C)cc2C)c2ccccc12	MCF10A rereplic 4.61µM, SW480 rereplic 8.2µM, HT1080-NT tox inconclusive, HT1080 IDH1KD tx 6.51µM, KB-3-1 tox inconclusive
O=C(CN1CCOCC1)Nc1nc(-c2ccc3c(c2)CCN3S(=O)(=O)c2ccccc2)cs1	MCF10A rereplic inconclusive, KB-V1 cytotox inconclusive
